This is part of a sample that, as a whole, favours compounds with a hit. Of some 83,000 tested, about 20% had one in any assay.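 Single-dose data. Exposure time 48 hours. Values below 10 considered active.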 A number with no mark means an inactive call. The source made the active and inactive calls.
What was measured:
Test in all cases: NCI-60 one-dose screen, 48 h (100 = growth as untreated, 0 = no growth, -100 = all killed)
Conditions in all cases: 10 µM unless noted
[1] = test system: T-47D breast
[2] = test system: BT-549 breast
[3] = test system: MDA-MB-435 melanoma
[4] = test system: SW-620 colon
[5] = test system: MCF7 breast
[6] = test system: HCT-116 colon
[7] = test system: HCC-2998 colon
[8] = test system: KM12 colon

| Structure (SMILES) | growth [1] | growth [2] | growth [3] | growth [4] | growth [5] | growth [6] | growth [7] | growth [8] |
| --- | --- | --- | --- | --- | --- | --- | --- | --- |
| Nc1nc(NC2CC2)c2ncn(C3C=CC(CO)C3)c2n1 (stereo not given) | 110% | 115% | 105% | 106% | 107% | 109% | 103% | – |
| CCSc1ncc(Br)c(Sc2nc(N)nc3nc[nH]c23)n1 | 29.9% | 65.3% | 37.7% | 91.4% | 47% | 36.8% | 41.4% | 79% |
| c1ccc2nc(N/N=C3\CCCCC3C3CCCCC3)ccc2c1 (stereo not given) | 40.4% | 61% | 78.8% | 44.2% | 58.1% | 6.79% (active) | 64.2% | 38.4% |
| COc1cc(/C=C2\CN(S(=O)(=O)c3ccc(C)cc3)C/C(=C\c3cc(CN4CCOCC4)c(O)c(OC)c3)C2=O)cc(CN2CCOCC2)c1O | 63.9% | -21.8% (active) | -19.7% (active) | 3.91% (active) | 10.6% | -83.3% (active) | -89.3% (active) | – |
| c1ccc(Nc2ccc(Nc3nc(-c4ccccc4)nc4ccccc34)cc2)cc1 | 47.9% | 93.8% | 87.5% | 75.7% | 80.6% | 74.9% | 89% | 36.4% |
| Cc1ccc(/C=C(/C#N)n2nnc3ncccc32)cc1 | 5.39% (active) | 11.3% | -52.9% (active) | 9.59% (active) | 14.5% | 4.5% (active) | 15.7% | 24.6% |
| COc1ccc(C(=O)/C=C/c2cccc(Nc3ccnc4cc(Cl)ccc34)c2)cc1 | 15.7% | 20.6% | 28.1% | 19% | 23.4% | 9.57% (active) | 68.8% | 53% |
| COC(=O)N/N=C/c1coc2ccc(Cl)cc2c1=O | 83% | 82.5% | 103% | 101% | 88.9% | 95.5% | 101% | 94% |
| CCOC(=O)/C=C1/SC(=Nc2ccc(C#N)cc2)N(Cc2ccco2)C1=O | 12.1% | 44.8% | 50.5% | 12% | 12.6% | -61.6% (active) | 64.7% | 60.9% |
| Cc1ccc(-c2c3c(N)c4c(nc3nc3c2c(C)nn3-c2ccccc2)CCC4)cc1 | 103% | 90.4% | 103% | 6.36% (active) | 14.9% | -72.5% (active) | 100% | 79.8% |
| O=C(CC1Sc2ccccc2NC1=O)NNc1cccc(Cl)c1Cl (stereo not given) | 73% | 89.1% | 95.4% | 87.3% | 92.4% | 87% | 88.5% | 82.7% |
| C/C(=C\CCc1ccsc1)CC/C=C(\C)CCCN1CCSCC1 | 70.1% | 97.1% | 85.9% | 92% | 90.9% | 77.7% | 96.4% | 84.3% |
| C=C1CCC2C3(C)COC(c4ccccc4)OC3CCC2(C)C1C/C=C1/C(=O)OCC1OC(C)=O (stereo not given) | 71.1% | 103% | 88.6% | 41.4% | 24.9% | 24.9% | 107% | 84.4% |
| COC(=O)c1cc2oc(/C=N\NC(=O)c3cc4oc(C)c(C)c4[nH]3)cc2[nH]1 | 90.2% | 91.3% | 96.6% | 108% | 86.8% | 101% | 101% | 108% |
| COc1cccc(-c2nc(-c3ccc(N)cc3)co2)c1 | 105% | 110% | 93.3% | 113% | 98.9% | 91.5% | 122% | 99.2% |
| CC[C@@H](c1ccc(O)c(O)c1)[C@@H](CC)c1ccc(O)c(O)c1 | -8.01% (active) | 98% | 62.9% | 5.74% (active) | 98.8% | 9.12% (active) | 103% | 102% |
| C=C1CC[C@@H]2[C@](C)(COC(C)=O)[C@H](OC(C)=O)CC[C@@]2(C)[C@@H]1CC(NCc1ccccc1)C1=CCOC1=O (stereo not given in full) | 14.2% | 28.1% | 27.9% | 47.3% | 29.8% | 42.3% | 93.7% | 39.1% |
| CN(C)c1ccc(-n2nc3ccccc3n2)cc1 | 78.4% | 91.6% | 100% | 95.9% | 89.9% | 77% | 75.3% | 108% |
| COc1ccc2c(c1)[n+](=O)c(C(=O)/C=C/c1cc(OC)c(OC)c(OC)c1)c(C)n2[O-] | 60.1% | 28.8% | 69.5% | 72.4% | 45.6% | 50.3% | 98.1% | 88.6% |
| O=C(c1ccccc1)C(CN1CCCCC1)c1ccccc1 (stereo not given) | 34.9% | 83.8% | 23.9% | -82.6% (active) | 0.432% (active) | -100% (active) | 89% | 14.4% |
| CC(C)CNc1nc(N=[N+]=[N-])nc(NCC(C)C)n1 | 48.6% [100 µM] | 56.9% [100 µM] | 55.6% [100 µM] | 81.9% [100 µM] | 52.4% [100 µM] | 42.9% [100 µM] | 79.4% [100 µM] | 53.6% [100 µM] |
| O=C1C2C(C(=O)N1CC[Se][Se]CCN1C(=O)C3C(C1=O)[C@H]1C=C[C@@H]3C1)[C@H]1C=C[C@@H]2C1 (stereo not given in full) | 5.4% (active) | -40.3% (active) | -65.9% (active) | 8.38% (active) | 9.03% (active) | 1.96% (active) | 28.6% | 0.112% (active) |
| COc1ccc(C2=NN(C(C)=O)C(c3cccc(Nc4ccnc5cc(Cl)ccc45)c3)C2)cc1 (stereo not given) | 37.5% | 50.4% | 41.4% | 74.4% | 37.4% | 44.3% | 83.1% | 54.1% |
| CC(C)OP(=O)(OC(C)C)c1ncc(-c2ccc(C(F)(F)F)cc2)c(NC2CCCCCC2)n1 | -13.8% [33.3 µM] (active) | -95% [33.3 µM] (active) | -75.2% [33.3 µM] (active) | -52.7% [33.3 µM] (active) | 0.217% [33.3 µM] (active) | -93.4% [33.3 µM] (active) | -87.6% [33.3 µM] (active) | -95.8% [33.3 µM] (active) |
| O=C(CNC(=O)c1cccc2ccccc12)Nc1ccccc1Oc1ccc(O)cc1 | 36.5% [5 µM] | 58.5% [5 µM] | -16.1% [5 µM] (active) | 28.9% [5 µM] | 27.1% [5 µM] | 15.9% [5 µM] | 55.6% [5 µM] | 30.1% [5 µM] |
| CCCn1c(N)c(C(=O)CNc2ccc(I)cc2)c(=O)[nH]c1=O | 94.9% | 61.4% | 51.1% | 35.3% | 57.1% | 32.3% | 74.2% | 43.7% |
| CCCCOP(=O)(OCCCC)C(C(=O)OCC)C(CC(=O)OCC)C(=O)OCC (stereo not given) | 114% | 114% | 104% | 106% | 93.1% | 112% | 109% | 111% |
| CC1c2ccccc2-c2ccccc2N1C (stereo not given) | 85.7% | 103% | 119% | 108% | 99.4% | 96% | 105% | 104% |
| Cc1cc2c(cc1C)[n+](Cc1ccc3ccccc3n1)cn2Cc1ccc2ccccc2n1 | -1.32% (active) | -45.9% (active) | -24.5% (active) | 9.34% (active) | 7.12% (active) | -0.984% (active) | 3.84% (active) | -7.23% (active) |
